Test results reported in PubChem BioAssay AID1159580 (chemical genetic matrix, 2015).
Among all 5,500 compounds or so, about 2,000 (36%) were called active. Another 18% or so got no clear call; they are omitted. This is one part of the list. Values without a mark were called inactive. No stated cut-off is given here; in the data, active means normalized growth mostly below about 0.91 (no sharp cut-off); inconclusive means no clear call, values can overlap the other calls; inactive means mostly above about 0.92.

Experiment: chemical genetic growth profiling, strain panel (AID 1159580);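 further: tested at 20 µM; growth read once vehicle control cultures reached saturation at 30 °C; 1 = growth at the plate median or of vehicle wells; lower values mean less growth of the strain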
Conditions: S. cerevisiae deletion strains, growth OD

With `CCCCCC(=O)Cc1cc(O)cc(O)c1C(=O)Oc1cc(CC(=O)CCCCC)c(C(=O)O)c(OC)c1` the normalized growth (locus YAL021C, strain ccr4, hits give low values) was 0.892 (active), the normalized growth (locus YAL026C, strain drs2, hits give low values) was 0.86 (active) and the normalized growth (locus YAL030W, strain snc1, hits give low values) was 0.934. For the same compound, the normalized growth (locus YBL061C, strain skt5, hits give low values) was 0.925, the normalized growth (locus YBR009C, strain hhf1, hits give low values) was 0.881 (active) and the normalized growth (locus YBR023C, strain chs3, hits give low values) was 0.907 (active). For the same compound, the normalized growth (locus YBR171W, strain sec66, hits give low values) was 0.858 (active), the normalized growth (locus YBR231C, strain swc5, hits give low values) was 0.927 and the normalized growth (locus YBR279W, strain paf1, hits give low values) was 0.943. It also gave a normalized growth (locus YCL011C, strain gbp2, hits give low values) of 0.933, a normalized growth (locus YCL016C, strain dcc1, hits give low values) of 0.943 and a normalized growth (locus YCL069W, strain vba3, hits give low values) of 0.929. The normalized growth (locus YCR088W, strain abp1, hits give low values) was 0.934, the normalized growth (locus YDL005C, strain med2, hits give low values) was 0.954 and the normalized growth (locus YDL040C, strain nat1, hits give low values) was 0.939. For the same compound, the normalized growth (locus YDR001C, strain nth1, hits give low values) was 0.936, the normalized growth (locus YDR069C, strain doa4, hits give low values) was 0.95 and the normalized growth (locus YDR137W, strain rgp1, hits give low values) was 0.412 (active). The normalized growth (locus YDR159W, strain sac3, hits give low values) was 0.771 (active), the normalized growth (locus YDR195W, strain ref2) was 0.863 and the normalized growth (locus YDR297W, strain sur2, hits give low values) was 0.927. For the same compound, the normalized growth (locus YDR334W, strain swr1, hits give low values) was 0.917, the normalized growth (locus YDR335W, strain msn5, hits give low values) was 0.894 (active) and the normalized growth (locus YDR392W, strain spt3, hits give low values) was 0.404 (active). It also gave a normalized growth (locus YEL003W, strain gim4, hits give low values) of 0.919, a normalized growth (locus YEL037C, strain rad23, hits give low values) of 0.941 and a normalized growth (locus YEL061C, strain CIN8 (second series), hits give low values) of 0.946. The normalized growth (locus YER015W, strain faa2, hits give low values) was 0.947, the normalized growth (locus YER016W, strain bim1, hits give low values) was 0.913 (active) and the normalized growth (locus YER111C, strain swi4, hits give low values) was 0.941. For the same compound, the normalized growth (locus YER155C, strain BEM2 (second series), hits give low values) was 0.639 (active), the normalized growth (locus YFR010W, strain ubp6, hits give low values) was 0.933 and the normalized growth (locus YGL167C, strain pmr1, hits give low values) was 0.89 (active). The normalized growth (locus YGL173C, strain kem1, hits give low values) was 0.851 (active), the normalized growth (locus YGL227W, strain vid30, hits give low values) was 0.937 and the normalized growth (locus YGL240W, strain doc1, hits give low values) was 0.77 (active). The normalized growth (locus YGL253W, strain hxk2, hits give low values) was 0.855 (active), the normalized growth (locus YHR013C, strain ard1, hits give low values) was 1.18 [resistant] (active) and the normalized growth (locus YHR027C, strain rpn1, hits give low values) was 0.919 (active). The normalized growth (locus YHR030C, strain SLT2, hits give low values) was 1.01, the normalized growth (locus YHR079C, strain IRE1, hits give low values) was 0.981 and the normalized growth (locus YHR142W, strain chs7, hits give low values) was 0.818 (active). The normalized growth (locus YJL092W, strain hpr5, hits give low values) was 0.943, the normalized growth (locus YJL095W, strain BCK1 (second series), hits give low values) was 0.694 (active) and the normalized growth (locus YJL095W, strain BCK1, hits give low values) was 0.99. For the same compound, the normalized growth (locus YJL115W, strain asf1, hits give low values) was 0.922, the normalized growth (locus YJL129C, strain trk1, hits give low values) was 0.632 (active) and the normalized growth (locus YJL154C, strain vps35, hits give low values) was 0.935. For the same compound, the normalized growth (locus YJL164C, strain tpk1, hits give low values) was 0.899 (active), the normalized growth (locus YJL166W, strain qcr8, hits give low values) was 0.871 (active) and the normalized growth (locus YJL187C, strain SWE1, hits give low values) was 0.909 (active). The normalized growth (locus YJR066W, strain TOR1, hits give low values) was 0.939, the normalized growth (locus YKL160W, strain elf1, hits give low values) was 0.916 and the normalized growth (locus YKR026C, strain gcn3, hits give low values) was 0.933. For the same compound, the normalized growth (locus YKR091W, strain srl3, hits give low values) was 0.922 (active), the normalized growth (locus YLL001W, strain dnm1, hits give low values) was 0.941 and the normalized growth (locus YLL026W, hits give low values) was 0.935. For the same compound, the normalized growth (locus YLL041C, strain sdh2, hits give low values) was 0.927 (active), the normalized growth (locus YLR027C, strain aat2, hits give low values) was 0.922 (active) and the normalized growth (locus YLR113W, strain HOG1, hits give low values) was 0.983. The normalized growth (locus YLR221C, strain rsa3, hits give low values) was 0.859 (active), the normalized growth (locus YLR258W, strain gsy2, hits give low values) was 0.919 and the normalized growth (locus YLR262C, strain YPT6 (second series), hits give low values) was 0.409 (active). The normalized growth (locus YLR320W, strain mms22, hits give low values) was 0.826 (active), the normalized growth (locus YLR342W, strain FKS1, hits give low values) was 0.901 (active) and the normalized growth (locus YLR357W, strain rsc2, hits give low values) was 0.866. The normalized growth (locus YLR370C, strain arc18, hits give low values) was 0.925, the normalized growth (locus YLR384C, strain iki3, hits give low values) was 0.945 and the normalized growth (locus YML120C, strain ndi1, hits give low values) was 0.898 (active). The normalized growth (locus YMR058W, strain fet3, hits give low values) was 0.883 (active), the normalized growth (locus YMR125W, strain sto1, hits give low values) was 0.909 and the normalized growth (locus YMR129W, hits give low values) was 0.918 (active). For the same compound, the normalized growth (locus YMR205C, strain PFK2, hits give low values) was 0.783 (active), the normalized growth (locus YMR231W, strain pep5, hits give low values) was 0.929 and the normalized growth (locus YNL071W, strain lat1, hits give low values) was 0.888 (active). For the same compound, the normalized growth (locus YNL183C, strain NPR1, hits give low values) was 0.946, the normalized growth (locus YNL209W, strain ssb2, hits give low values) was 0.948 and the normalized growth (locus YNL248C, strain rpa49, hits give low values) was 0.903. For the same compound, the normalized growth (locus YNL322C, strain KRE1 (second series), hits give low values) was 0.919, the normalized growth (locus YNR049C, strain mso1, hits give low values) was 0.95 and the normalized growth (locus YOR001W, strain rrp6, hits give low values) was 0.882 (active). The normalized growth (locus YOR070C, strain gyp1, hits give low values) was 0.918 (active), the normalized growth (locus YOR080W, strain dia2, hits give low values) was 0.938 and the normalized growth (locus YOR083W, strain WHI5, hits give low values) was 0.898. The normalized growth (locus YOR106W, strain vam3, hits give low values) was 0.897, the normalized growth (locus YOR231W, strain MKK1, hits give low values) was 0.994 and the normalized growth (locus YOR265W, strain rbl2, hits give low values) was 0.925 (active). For the same compound, the normalized growth (locus YOR270C, strain vph1, hits give low values) was 0.607 (active), the normalized growth (locus YOR290C, strain snf2, hits give low values) was 0.925 and the normalized growth (locus YPL051W, strain arl3, hits give low values) was 0.853 (active). For the same compound, the normalized growth (locus YPL078C, strain atp4, hits give low values) was 0.862 (active), the normalized growth (locus YPL106C, strain sse1, hits give low values) was 0.812 (active) and the normalized growth (locus YPL240C, strain hsp82, hits give low values) was 0.912 (active). It also gave a normalized growth (locus YPL256C, strain CLN2, hits give low values) of 0.989.
